Source: PubChem BioAssay
In the library only some 4.1% were active in any assay of this set; here they are far more common.
NALP3 yeast inh: NALP3 inflammasome inhibitors in reconstituted yeast, primary screen, luminescence, uHTS; inhibition, % at 10 µM; Yeast reconstituted NLRP3/ASC/caspase-1, beta-gal luminescence, 24 h; hit rate 0.39% among 330,000;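 active means inhibition of 50% or more; inactive means inhibition below 50%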;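 further: plate controls were induced DMSO wells for no effect and uninduced yeast grown without galactose for full effect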
NALP1 inh: NALP1 inflammasome inhibitors in reconstituted yeast, colorimetric, S. cerevisiae, triplicate retest; S. cerevisiae NALP1/ASC/caspase-1 growth, X-gal OD620, 72 h; inhibition, % at 10 µM; hit rate 0.61% among 280,000; in the data active means inhibition mostly above about 24%, no sharp cut-off; inactive means mostly below about 32%
tim23-1 inh: growth inhibitors of tim23-1 mutant yeast, primary screen, luminescence, uHTS; hit rate 1.3% among 330,000; AID 463212, 2010; inhibition, % at 20 µM; S. cerevisiae tim23-1 growth, BacTiter-Glo luminescence, 24 h;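 active means growth inhibition of the mutant yeast at or above 50%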;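 further: temperature-sensitive mutant grown at 25 °C; plate controls were DMSO-treated mutant yeast for no effect and medium wells lacking yeast for full effect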
tim10-1 inh: growth inhibitors of tim10-1 mutant yeast, primary screen, luminescence, uHTS. S. cerevisiae tim10-1 ts strain growth, BacTiter-Glo, 24 h. inhibition, % at 20 µM. hit rate 2.2% among 330,000;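 active means inhibition of at least 40%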;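 further: mutant grown at 25 °C; 0% = DMSO wells with yeast and 100% = wells holding no yeast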
PfHsp90 yeast 2: growth inhibition of PfHsp90-expressing yeast, primary screen, antimalarial PfHsp90 inhibitor project, S. cerevisiae, BacTiter-Glo luminescence, single point, set 2; BacTiter-Glo ATP, 48 h; yeast lacking PDR1 and PDR3 efflux regulators; inhibition, % at 9.4 µM; hit rate 0.32% among 310,000;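 active means every replicate shows inhibition above about 80%, whatever the replicate mean, limit read from the data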;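 further: 0% = DMSO neutral controls and 100% = 20 µM radicicol positive controls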
TIM10 inh: growth inhibitors of isogenic TIM10 control yeast, primary screen, counter-screen for tim10-1 yeast inhibitor project, luminescence, uHTS | S. cerevisiae TIM10 strain growth, BacTiter-Glo luminescence, 24 h | inhibition, % at 10 µM | hit rate 1.4% among 330,000;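 active means inhibition of 40% or more at the single tested concentration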;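 further: wild-type TIM10 isogenic control strain grown at permissive 25 °C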
NALP3 yeast conf: NALP3 inhibitors retested in yeast, confirmation, luminescence, single concentration; shares compounds with NALP3 yeast inh; yeast expressing human NALP3; inhibition, % at 10 µM; hit rate 81% among 1,300; AID 435006, 2010; in the data active means inhibition above about 48%
Casp1-ASC yeast: CASP1-PYCARD signaling inhibition in yeast, confirmatory test, counterassay for NLRP3 inhibitor program, one-dose; inhibition, % at 10 µM; hit rate 66% among 1,000; AID 488784, 2010; yeast expressing Caspase-1-ASC, luminescence counter screen; shares compounds with NALP3 yeast inh
NALP3 yeast rt: NALP3 inhibitors in yeast, repeat test, confirmation, luminescence, single concentration, retest; yeast expressing human NALP3, luminescence read-out; shares compounds with NALP3 yeast inh; inhibition, % at 10 µM; hit rate 53% among 1,000
Numbers without * were called inactive. Unless noted, no stated cut-off is given here; in the data, active means inhibition above about 50%; inactive means the rest.

Screening Cc1cc(C)n2ncc(-c3cccc(Br)c3)c2n1 returned NALP3 yeast inh 50.5*, NALP1 inh 4.7, tim23-1 inh 22.0, tim10-1 inh 25.1, PfHsp90 yeast 2 -5.0, TIM10 inh -5.3, NALP3 yeast conf 61.6*, Casp1-ASC yeast 31.0 and NALP3 yeast rt 24.4.
Cc1cccc(C(=O)OCC(=O)N(C)c2ccccc2)c1C was read as NALP3 yeast inh 21.9, NALP1 inh -0.3, tim23-1 inh 49.6, tim10-1 inh 22.0, PfHsp90 yeast 2 13.2 and TIM10 inh 5.3.
For Cc1ccc(SCCNC(=S)Nc2cc(C)cc(C)c2)cc1 the results were NALP3 yeast inh 54.9*, NALP1 inh 15.2, tim23-1 inh 7.0, tim10-1 inh -2.2, PfHsp90 yeast 2 -12.2, TIM10 inh 15.3, NALP3 yeast conf 61.1*, Casp1-ASC yeast 50.4* and NALP3 yeast rt 37.5.
For Cc1c(C(=S)Nc2ccccc2)cnn1-c1ccccc1 the results were NALP3 yeast inh 37.5, NALP1 inh 18.3, tim23-1 inh 23.3, tim10-1 inh 32.9, PfHsp90 yeast 2 10.6 and TIM10 inh 20.7.
Screening C(=NN=C1c2ccccc2-c2ccccc21)c1c[nH]c2ccccc12 returned PfHsp90 yeast 2 130.6*.
Screening COCCN1CCN(C(=O)C2CCC(=O)N(Cc3ccccc3OC)C2)CC1 (stereo not drawn) returned NALP3 yeast inh 4.1, NALP1 inh 17.3, tim23-1 inh 9.2, tim10-1 inh 0.0, PfHsp90 yeast 2 17.3 and TIM10 inh 0.1.
Screening COc1ccc2occ(C(=O)c3ccc(N)cc3)c2c1 returned NALP3 yeast inh 56.5*, NALP1 inh 22.9, tim23-1 inh 47.1, tim10-1 inh 26.2, PfHsp90 yeast 2 3.7, TIM10 inh 19.5, NALP3 yeast conf 68.5*, Casp1-ASC yeast 48.8 and NALP3 yeast rt 44.9.
For CC1CCCN(CCOc2cccc(Oc3ccccc3)c2)C1 (stereo not drawn) the results were NALP3 yeast inh 50.3*, NALP1 inh 22.3, tim23-1 inh -18.8, tim10-1 inh -37.8, PfHsp90 yeast 2 4.2, TIM10 inh -43.3, NALP3 yeast conf 55.8*, Casp1-ASC yeast 44.8 and NALP3 yeast rt 39.6.
Screening NC(=S)N/N=C/c1c[nH]c2ccccc12 returned NALP3 yeast inh 23.6, tim23-1 inh 6.5, tim10-1 inh -0.6, PfHsp90 yeast 2 -4.1 and TIM10 inh -2.6.
`COc1ccccc1-c1noc2ncnc(Nc3cccc(C)c3)c12` gave NALP3 yeast inh 64.3*, NALP1 inh 14.4, tim23-1 inh -1.1, tim10-1 inh 11.7, PfHsp90 yeast 2 -0.3, TIM10 inh -10.4, NALP3 yeast conf 70.7*, Casp1-ASC yeast 59.8* and NALP3 yeast rt 39.8.
O=C(NCCCN1CCOCC1)c1ccccc1N1C(=O)[C@@H]2Cc3c([nH]c4ccccc34)C(c3cccc(Cl)c3)N2C1=O (stereo partly drawn) was read as NALP3 yeast inh 1.3, NALP1 inh 8.3, tim23-1 inh 10.8, tim10-1 inh -4.9, PfHsp90 yeast 2 -8.0 and TIM10 inh -2.2.
For CC(=O)O[C@H]1CC[C@@]2(C)C(CCC3C2CC[C@]2(C)OC(=O)CCC32)C1 (stereo partly drawn) the results were NALP3 yeast inh 59.9*, NALP1 inh 20.9, tim23-1 inh -32.7, tim10-1 inh -48.8, TIM10 inh -47.3, NALP3 yeast conf 57.5*, Casp1-ASC yeast 58.7* and NALP3 yeast rt 35.1.
For CNC(=O)c1c(O)c2cccc3c2n(c1=O)CC3 the results were NALP3 yeast inh 53.7*, tim23-1 inh 37.1, tim10-1 inh -3.7, PfHsp90 yeast 2 -1.2, TIM10 inh 36.8, NALP3 yeast conf 60.0*, Casp1-ASC yeast 40.5 and NALP3 yeast rt 36.5.
Screening COc1ccc(-n2nc(C(=O)NCC(=O)NCCCN3CCOCC3)c3ccccc3c2=O)c(OC)c1 returned NALP3 yeast inh 7.3, NALP1 inh 9.7, tim23-1 inh -5.4, tim10-1 inh -26.6, PfHsp90 yeast 2 21.5 and TIM10 inh 4.8.
`CC1CCN(S(=O)(=O)c2ccc(C(=O)N3CCCC(C(F)(F)F)C3)cc2)CC1` (stereo not drawn) gave NALP3 yeast inh 0.7, tim23-1 inh 20.9, tim10-1 inh 22.8, PfHsp90 yeast 2 -4.2 and TIM10 inh 3.8.
`O=S(=O)(NC1CC2CCC1C2)c1ccc(Br)s1` (stereo not drawn) gave NALP3 yeast inh 50.4*, NALP1 inh 0.3, tim23-1 inh 12.5, tim10-1 inh -43.2, PfHsp90 yeast 2 -20.5, TIM10 inh -132.6, NALP3 yeast conf 62.7*, Casp1-ASC yeast 59.4* and NALP3 yeast rt 40.0.
Cc1cccc(OCc2nc(C#N)c(N3CCCC3)o2)c1 was read as NALP3 yeast inh 56.7*, NALP1 inh 0.6, tim23-1 inh 23.7, tim10-1 inh 12.1, PfHsp90 yeast 2 6.2, TIM10 inh 10.7, NALP3 yeast conf 46.5, Casp1-ASC yeast 64.5* and NALP3 yeast rt 51.3*.
Screening FC(F)(F)c1cc(-c2ccco2)nc(NCc2ccccc2)n1 returned NALP3 yeast inh 12.5, NALP1 inh 7.0, tim23-1 inh 21.5, tim10-1 inh 10.1 and TIM10 inh -6.4.
`O=C(NNC(=O)c1ccc(Cn2cccn2)o1)NC12CC3CC(CC(C3)C1)C2` gave NALP3 yeast inh 5.0, NALP1 inh 12.5, tim23-1 inh 11.9, tim10-1 inh 12.1, PfHsp90 yeast 2 4.6 and TIM10 inh 10.8.
CCN(CC)c1ccc(NC(=O)CSC(=O)c2ccccc2)cc1 was read as NALP3 yeast inh 55.8*, tim23-1 inh 27.5, tim10-1 inh -12.8, PfHsp90 yeast 2 2.8, TIM10 inh 10.1, NALP3 yeast conf 54.2*, Casp1-ASC yeast 56.5* and NALP3 yeast rt 42.2.
Screening COC(=O)C1=C(C)NC(=S)NC1c1ccc(-c2ccccc2C(=O)OC)o1 (stereo not drawn) returned NALP3 yeast inh 11.2, NALP1 inh -17.9, tim23-1 inh 16.4, tim10-1 inh 23.5, PfHsp90 yeast 2 12.2 and TIM10 inh 5.8.
O=C(CS(=O)(=O)c1ccccc1)NCc1ccc(Cl)cc1 was read as NALP3 yeast inh 20.8, NALP1 inh 7.0, tim23-1 inh 7.6, tim10-1 inh 8.2, PfHsp90 yeast 2 -27.2 and TIM10 inh 4.6.
For COC(=O)c1cc(S(=O)(=O)Nc2cc(OC)cc(OC)c2)c[nH]1 the results were NALP3 yeast inh -1.1, NALP1 inh 11.2, tim23-1 inh 5.0, tim10-1 inh 15.2, PfHsp90 yeast 2 3.2 and TIM10 inh -3.3.
